# Assay outcomes: PubChem, several laboratories
# Shown are actives, neighbours in structure and some others; about 3.5% of the full set was active somewhere.
# Anthrax LF prot: inhibitors of Bacillus anthracis lethal factor protease; multiplex microsphere protease cleavage assay, LF; inhibition, % at 10 µM; actives 0.12% (n = 360,000); further: plate controls were buffer without enzyme for full effect and enzyme alone for no effect
# Target sequence (P15917 whole entry, looked up): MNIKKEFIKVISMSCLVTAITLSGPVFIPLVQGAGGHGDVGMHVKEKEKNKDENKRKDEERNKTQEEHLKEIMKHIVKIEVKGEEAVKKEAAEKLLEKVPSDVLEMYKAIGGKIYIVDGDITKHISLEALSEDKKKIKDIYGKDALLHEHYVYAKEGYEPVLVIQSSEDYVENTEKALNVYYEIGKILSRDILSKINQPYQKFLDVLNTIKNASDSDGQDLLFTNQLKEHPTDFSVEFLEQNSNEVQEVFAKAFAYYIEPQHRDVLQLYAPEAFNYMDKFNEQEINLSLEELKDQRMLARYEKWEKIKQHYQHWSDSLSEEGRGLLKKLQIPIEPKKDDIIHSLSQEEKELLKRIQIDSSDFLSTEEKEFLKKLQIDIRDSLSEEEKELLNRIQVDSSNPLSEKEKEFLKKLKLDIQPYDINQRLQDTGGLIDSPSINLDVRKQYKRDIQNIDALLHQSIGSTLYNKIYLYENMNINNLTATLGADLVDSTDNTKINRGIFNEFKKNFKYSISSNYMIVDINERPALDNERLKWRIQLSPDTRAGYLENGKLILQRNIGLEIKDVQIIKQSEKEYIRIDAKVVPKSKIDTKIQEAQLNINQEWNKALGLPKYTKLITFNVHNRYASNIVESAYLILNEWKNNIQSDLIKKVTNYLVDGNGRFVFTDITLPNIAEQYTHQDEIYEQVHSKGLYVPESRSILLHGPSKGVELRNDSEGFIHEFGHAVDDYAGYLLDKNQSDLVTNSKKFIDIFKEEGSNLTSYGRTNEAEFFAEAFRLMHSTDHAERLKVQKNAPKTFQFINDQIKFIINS
# Autofluor counter: counter-screen for toxin protease inhibitors: compound fluorescence. compound autofluorescence counterscreen, microsphere flow cytometry; hits give high values. fluorescence intensity (test concentration not listed). actives 3.1% (n = 360,000). AID 624483; in the data active means fluorescence intensity above about 16000; inconclusive means no clear call, values can overlap the other calls
# BoNT-A LC inh2: BoNT A light chain protease inhibition. multiplex microsphere protease substrate cleavage, flow cytometry. inhibition, % at 10 µM. actives 0.17% (n = 360,000). AID 588499; further: plate controls were buffer without enzyme for full effect and enzyme alone for no effect
# BJeLR lethal: kills HRASV12-expressing BJeLR cells | BJeLR (HRASV12) viability, CellTiter-Glo ATP luminescence, 48 h | inhibition, % (no concentration beside the values) | actives 0.17% (n = 300,000) | AID 1554; in the data active means inhibition above about 50%; inconclusive means no clear call, values can overlap the other calls
# BoNT-F LC inh: inhibitors of Botulinum neurotoxin F light chain protease; AID 588497; Multiplex microsphere protease cleavage assay, flow cytometry; inhibition, % at 10 µM; actives 0.22% (n = 360,000); in the data active means inhibition above about 35%, passing the limit was not always enough; inconclusive means no clear call, values can overlap the other calls; further: plate controls were buffer without enzyme for full effect and enzyme alone for no effect
# * marks the source's active call; other numbers are inactive results; ? = inconclusive; . = no result shown. Unless noted, no stated cut-off is given here; in the data, active means inhibition above about 30%; inconclusive means no clear call, values can overlap the other calls; inactive means below that.
SMILES,Anthrax LF prot,Autofluor counter,BoNT-A LC inh2,BJeLR lethal,BoNT-F LC inh
O=c1c2ccccc2sn1-c1cc(S(=O)(=O)N2CCOCC2)ccc1N1CCCC1,-8.3,20573*,?,14.9,2.7
CCc1nc(C)cc(N)c1OCc1ccccc1,-1.1,17332*,-2.4,-10.4,0.8
O=C(CN1CCN(c2ccccn2)CC1)N1CC(O)CO1 (stereo unspecified),-8.1,3858,0.3,3.9,4.2
COc1cc(-c2c(C#N)c(N)nc3c2CCCC3)cc(OC)c1OC,-1.1,7913,2.7,4.6,5.1
O=C(COC(=O)c1ccc(Br)o1)Nc1nc2ccccc2s1,-1.3,16288*,0.2,1.4,-2.9
COCCNC(=S)N1CCC2CC1c1c(Cl)cccc12 (stereo unspecified),-2.8,3263,0.1,.,0.2
COc1ccc(C)cc1NC(=O)c1ccoc1C,2.3,2987,0.1,-6.4,-0.5
COc1ccc(CN2C(=O)CCC2(C)c2nc3ccccc3[nH]2)cc1 (stereo unspecified),-14.5,9570,-6.6,.,-67.3
CCOc1ccc(C(=O)c2cc([N+](=O)[O-])ccc2N2CCOCC2)cc1,-0.1,2491,0.8,52.7*,-1.7
COc1ccc(S(=O)(=O)N2CCC(C(=O)NCC3CCCO3)CC2)cc1 (stereo unspecified),-0.1,20959*,6.0,-8.4,5.3
CCNC(=O)CSc1nnc(-c2ccccc2Br)n1-c1cccc(C(F)(F)F)c1,-1.0,2126,0.6,-12.9,2.6
Cc1ccc(-c2noc(CCCC(=O)N3CCOCC3)n2)cc1,-1.3,20543*,4.1,4.6,5.1
COc1ccc(C(=O)N/N=C(\C)c2ccccn2)cc1OC,0.3,?,1.1,74.4*,-9.8
Cc1ccc2nc3c(cc2c1)c(NC(=O)c1ccco1)nn3CC(C)C,18.4,3936,?,-8.9,?
Cc1ccc(N2C(=O)c3ccccc3C2O)nc1 (stereo unspecified),.,.,.,69.9*,.
CC(=O)c1cccc(NS(=O)(=O)c2ccc3c(c2)oc(=O)n3C)c1,1.9,11967,-2.9,4.1,-8.4
N#CC1=C(N)Oc2n[nH]c(-c3ccccc3)c2C1c1cccnc1 (stereo unspecified),-0.9,4132,-0.2,-4.6,-6.7
CN1CCC(N2CC3CC(C2)c2cccc(=O)n2C3)CC1 (stereo unspecified),-0.1,24622*,-2.2,-3.1,-5.9
Cc1c(Br)cccc1NC(=O)C1(C)CCN1Cc1ccc(OC(C)C)cc1 (stereo unspecified),-0.1,3811,-0.2,.,-15.5
CCOC(=O)c1cnc(SC)nc1Nc1cccc2ccccc12,-6.0,8604,0.5,8.9,-2.0
CCn1c(=O)cc(OCC(=O)Nc2ccc3c(c2)OCCO3)c2ccccc21,-5.3,19914*,1.2,3.1,0.7
O=S(=O)(c1ccc(NC(=S)NN=Cc2ccccc2O)cc1)N1CCCCC1,-0.6,3057,0.6,.,-14.5
Cc1cc(N2CCOCC2)nc2ccc(NC(=O)CCC(=O)N3CCC(C)CC3)cc12,-2.5,19171*,1.9,-1.7,0.4
CCN(CC)c1ccc(/C=N/n2c(C)cc(C)cc2=O)cc1,-2.3,19156*,3.5,4.5,6.1
CCOP(=O)(OCC)/C(C#N)=C/c1cc(OC)ccc1OC,-4.5,2953,2.6,-8.0,8.2
SMILES,Anthrax LF prot,Autofluor counter,BoNT-A LC inh2,BJeLR lethal,BoNT-F LC inh
O=C(COC(=O)c1cc(S(=O)(=O)N2CCOCC2)ccc1F)NCc1ccco1,8.1,5375,0.9,-4.9,3.4
O=S1(=O)N[C@@H](Cc2ccccc2)COc2cc(N3CC[C@H](O)C3)ccc21,-4.9,4626,-0.9,.,-7.7
COc1ccccc1CC(=O)Nc1ccccc1O,-5.7,20480*,7.8,-10.0,13.7
COc1cc(C2NC(=O)NC(c3ccccc3)=C2C(C)=O)ccc1OCC#N (stereo unspecified),-1.5,23457*,0.7,5.5,-0.7
O=C(OCc1nnc(-c2ccccc2)o1)c1cc(S(=O)(=O)N2CCOCC2)ccc1F,-3.4,5593,0.8,0.6,15.6
CCOC(=O)C1(C)CCN1C(=O)c1ccc(F)c(Cl)c1 (stereo unspecified),7.3,3018,-0.2,.,3.3
Cc1ccc(N2C(=O)c3n[nH]c(C)c3C2c2ccco2)cc1 (stereo unspecified),-2.1,22119*,?,-5.3,-1.7
COc1ccc(C(=O)NC2(C(F)(F)F)N=C3SCCN3C2=O)cc1 (stereo unspecified),-6.6,9638,1.3,.,-5.5
Cc1cc(C)n(Cc2ccc(NC(=O)c3nn(C)cc3[N+](=O)[O-])cc2)n1,-11.1,22583*,1.7,-7.0,1.0
CC1CCCCC1NC(=O)COC(=O)COc1ccccc1Cl (stereo unspecified),-3.6,4499,-0.8,2.9,-4.0
CCNC(=O)COC(=O)CCC(=O)c1ccc(F)cc1,8.1,3977,0.8,16.4,-4.5
C=CCOc1ccccc1/C=c1\sc2nc(=O)c(C)nn2c1=O,2.6,23330*,1.2,.,3.8
COc1ccc(-c2[nH]ncc2Oc2ccccc2OC)c(O)c1,-6.1,24038*,-3.6,-3.2,-8.4
COc1ccc(CN(CCN(C)C)Cc2ccccc2)c(OC)c1,-8.1,20994*,-1.2,11.2,-3.2
COc1ccc(OC)c(CC(=O)Nc2ccc3c(c2)c(=O)n(C)n3Cc2cccc(C(F)(F)F)c2)c1,-9.9,3505,0.2,.,-4.3
CC(=O)[C@]1(O)Cc2c(O)c3c(c(O)c2[C@@H](O[C@H]2C[C@H](N)[C@H](O)[C@H](C)O2)C1)C(=O)c1ccccc1C3=O,.,.,.,82.1*,.
COc1ccc(C(C)(O)c2nc(-c3cccc(C(F)(F)F)c3)cs2)cc1 (stereo unspecified),-2.3,3632,-0.4,.,-2.3
Cc1ccc(N2C(=O)C3ON(c4ccccc4)C(c4ccncc4)C3C2=O)cc1 (stereo unspecified),-0.3,20770*,-0.1,9.8,0.0
C/C(=C\c1ccc(N(C)C)cc1)[N+](=O)[O-],2.8,22567*,5.1,13.2,0.3
Cn1c(CSc2nc3ccccc3s2)n[nH]c1=S,0.1,3682,-0.5,4.2,-14.4
CN(C)c1ccc(-n2cccc2/C=C/[N+](=O)[O-])cc1,9.4,3705,3.0,9.0,-1.6
CN(C)c1ccc(NC(=O)COC(=O)CCC(=O)c2ccc(F)cc2)cc1,-3.1,21300*,-1.4,-4.4,-6.3
Cc1cn([C@H]2C[C@H](O)[C@@H](CCC(=O)NC(c3ccccc3)c3ccccc3)O2)c(=O)[nH]c1=O,-4.6,3380,0.0,.,-0.1
CCOc1ccc(S(=O)(=O)N2CCN(S(=O)(=O)c3ccc(OCC)cc3)C(C)C2)cc1 (stereo unspecified),-5.1,17504*,-2.2,-1.1,-1.8
CCCc1c(O)nc(SCCN(CC)CC)[nH]c1=O,5.0,4692,-1.4,-12.0,-4.6
CCOc1ccc(C(=O)NCC(=O)NC(C)CCc2ccccc2)cc1OCC (stereo unspecified),2.6,5620,-0.5,4.1,2.9
Cc1ccccc1S(=O)(=O)NC(=O)C1(C)CCN1C(=O)COc1ccc(Cl)cc1 (stereo unspecified),-4.7,3546,-0.4,.,2.2
